# Measurements: paper PMC8384837, “Expanding the binding specificity for RNA recognition by a PUF domain”
# Experiments:
# Experiment in all cases: yeast three-hybrid, YBZ-1, SC-Leu-His + 0.5 mM 3-AT, 4 days
# Conditions in all cases: tags: N-Gal4 AD-HA kept; label: inside an RPR1-promoter hybrid RNA with tandem MS2 sites; ssRNA
# [1] = target: PUM1 PUF domain R7-KHF (Homo sapiens, UniProt Q14671 828-1176, S1079K;N1080H;E1083F)
# How it was run: (§1)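 A centromeric plasmid in strain YBZ-1 co-expressed Pumilio-1 PUF domain libraries, randomized at the three base-contacting residues of each repeat, with matching RNA elements; the strain carries a LexA–MS2 coat fusion and a HIS3 reporter. After four days on SC-Leu (input) or SC-Leu-His + 0.5 mM 3-AT (selection), the repeat regions were PCR-amplified and Illumina-sequenced. The interaction score is the log change in variant frequency from input to selection, using log2 and a pseudocount of 1 where absent.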
# [2] = target: PUM1 PUF domain R1-VKK (Homo sapiens, UniProt Q14671 828-1176, S863V;R864K;Q867K)
# Sequence of PUM1 PUF domain R1-VKK (Q14671 828-1176 S863V/R864K/Q867K): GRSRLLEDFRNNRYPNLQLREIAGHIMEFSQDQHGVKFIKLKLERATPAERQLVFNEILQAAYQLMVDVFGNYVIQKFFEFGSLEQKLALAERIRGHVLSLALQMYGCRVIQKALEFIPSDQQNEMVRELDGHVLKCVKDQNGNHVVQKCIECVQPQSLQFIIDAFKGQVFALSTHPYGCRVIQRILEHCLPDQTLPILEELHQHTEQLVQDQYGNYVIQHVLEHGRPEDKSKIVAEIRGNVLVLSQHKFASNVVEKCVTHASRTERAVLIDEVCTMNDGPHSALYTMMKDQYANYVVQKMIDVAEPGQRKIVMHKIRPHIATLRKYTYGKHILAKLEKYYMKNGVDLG
# How it was run: as §1
# [3] = target: PUM1 PUF domain R1-RNQ (Homo sapiens, UniProt Q14671 828-1176, S863R;R864N)
# Sequence of PUM1 PUF domain R1-RNQ (Q14671 828-1176 S863R/R864N): as the sequence (Q14671 828-1176 S863V/R864K/Q867K) above, with V36R, K37N, K40Q counted along it
# How it was run: as §1
# [4] = target: PUM1 PUF domain R7-QSN (Homo sapiens, UniProt Q14671 828-1176, S1079Q;N1080S;E1083N)
# Sequence of PUM1 PUF domain R7-QSN (Q14671 828-1176 S1079Q/N1080S/E1083N): as the sequence (Q14671 828-1176 S863V/R864K/Q867K) above, with V36S, K37R, K40Q, S252Q, N253S, E256N counted along it
# How it was run: as §1
# [5] = target: PUM1 PUF domain R7-KVV (Homo sapiens, UniProt Q14671 828-1176, S1079K;N1080V;E1083V)
# Sequence of PUM1 PUF domain R7-KVV (Q14671 828-1176 S1079K/N1080V/E1083V): as the sequence (Q14671 828-1176 S863V/R864K/Q867K) above, with V36S, K37R, K40Q, S252K, N253V, E256V counted along it
# How it was run: as §1
# [6] = target: PUM1 PUF domain R3-RNA (Homo sapiens, UniProt Q14671 828-1176, C935R;R936N;Q939A)
# Sequence of PUM1 PUF domain R3-RNA (Q14671 828-1176 C935R/R936N/Q939A): as the sequence (Q14671 828-1176 S863V/R864K/Q867K) above, with V36S, K37R, K40Q, C108R, R109N, Q112A counted along it
# How it was run: as §1
# [7] = target: PUM1 PUF domain R2-RKW (Homo sapiens, UniProt Q14671 828-1176, N899R;Y900K;Q903W)
# Sequence of PUM1 PUF domain R2-RKW (Q14671 828-1176 N899R/Y900K/Q903W): as the sequence (Q14671 828-1176 S863V/R864K/Q867K) above, with V36S, K37R, K40Q, N72R, Y73K, Q76W counted along it
# How it was run: as §1
# [8] = target: PUM1 PUF domain R8-AYR (Homo sapiens, UniProt Q14671 828-1176, N1122A;Q1126R)
# Sequence of PUM1 PUF domain R8-AYR (Q14671 828-1176 N1122A/Q1126R): as the sequence (Q14671 828-1176 S863V/R864K/Q867K) above, with V36S, K37R, K40Q, N295A, Q299R counted along it
# How it was run: as §1
# Sequence of PUM1 PUF domain R7-KHF (Q14671 828-1176 S1079K/N1080H/E1083F): as the sequence (Q14671 828-1176 S863V/R864K/Q867K) above, with V36S, K37R, K40Q, S252K, N253H, E256F counted along it
sequence,measurement,setting,value
GGCUAGAACUAGUGGAUCCCCCGGCGCCCGGCGGCUCGAGCCCGGGUAAGUCUAAAUAGUCUGCAUGCCGCCGGGCGCCAUGCCUGCAGGUCGACUCUAGAAAACAUG,binding signal,[1],2.94 log2 enrichment (interaction score)
GGCUAGAACUAGUGGAUCCCCCGGCGCCCGGCGGCUCGAGCCCGGGUAAGUGUAAAUUGUCUGCAUGCCGCCGGGCGCCAUGCCUGCAGGUCGACUCUAGAAAACAUG,binding signal,[2],2.11 log2 enrichment (interaction score)
GGCUAGAACUAGUGGAUCCCCCGGCGCCCGGCGGCUCGAGCCCGGGUAAGUGUAAAUCGUCUGCAUGCCGCCGGGCGCCAUGCCUGCAGGUCGACUCUAGAAAACAUG,binding signal,[3],4.55 log2 enrichment (interaction score)
GGCUAGAACUAGUGGAUCCCCCGGCGCCCGGCGGCUCGAGCCCGGGUAAGUUUAAAUAGUCUGCAUGCCGCCGGGCGCCAUGCCUGCAGGUCGACUCUAGAAAACAUG,binding signal,[4],4.28 log2 enrichment (interaction score)
same,binding signal,[5],2.62 log2 enrichment (interaction score)
GGCUAGAACUAGUGGAUCCCCCGGCGCCCGGCGGCUCGAGCCCGGGUAAGUGUAAUUAGUCUGCAUGCCGCCGGGCGCCAUGCCUGCAGGUCGACUCUAGAAAACAUG,binding signal,[6],3.87 log2 enrichment (interaction score)
GGCUAGAACUAGUGGAUCCCCCGGCGCCCGGCGGCUCGAGCCCGGGUAAGUGUAAAGAGUCUGCAUGCCGCCGGGCGCCAUGCCUGCAGGUCGACUCUAGAAAACAUG,binding signal,[7],2.92 log2 enrichment (interaction score)
GGCUAGAACUAGUGGAUCCCCCGGCGCCCGGCGGCUCGAGCCCGGGUAAGUGUAAAUAGUCUGCAUGCCGCCGGGCGCCAUGCCUGCAGGUCGACUCUAGAAAACAUG,binding signal,[8],4.26 log2 enrichment (interaction score)
GGCUAGAACUAGUGGAUCCCCCGGCGCCCGGCGGCUCGAGCCCGGGUAAGCGUAAAUAGUCUGCAUGCCGCCGGGCGCCAUGCCUGCAGGUCGACUCUAGAAAACAUG,binding signal,[8],4.07 log2 enrichment (interaction score)
